Several values for one entry are separate records, joined by “and”; a condition that tells them apart may be missing. Equal entries are not always repeated. The panel holds about 83,000 compounds, 20% with a hit somewhere; the sample as a whole holds those more often.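 Single-dose data. Exposure time 48 hours. Values below 10 considered active.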 Activity calls are given as the source filed them.

The test concerns HL-60(TB) leukemia. The test can be described thus: NCI-60 one-dose screen, 48 h (100 = growth as untreated, 0 = no growth, -100 = all killed). Conditions: 10 µM unless noted.
With `Cc1c(C(=O)OC(=NC2CCCCC2)NC2CCCCC2)sc2c1c(=O)nc1c(C#N)n[nH]n12`, the growth is 124% (inactive).
For `COc1cc(NCCCCC(C)N)c2nccc(C)c2c1` (centres undefined) the value was 96.7% (inactive).
As to `Cn1cc(-c2csc(-c3c[nH]c4ccc(Br)cc34)n2)c2ccnc(Cl)c21`, the growth was 66.8% (inactive).
Under `COc1ccc2c(c1)C(=O)c1c-2c(OCCN(C)C)nc2cc(OC)c(OC)cc12` stands 89.9% (inactive); under `O=C(O)c1ccc(-n2cc(CNc3ccc(Oc4ccccc4)cc3)c(-c3ccccc3)n2)cc1`, 92.5% (inactive).
Under `COc1ccc(-c2nnc(SCC(=O)c3ccc(Cl)cc3)o2)cc1` stands 108% (inactive); under `COc1ccc(N=C2NN=C(c3ccc(F)cc3)CS2)cc1OC`, 84.5% (inactive).
On to `COC(C(=O)[C@@H](O)[C@@H](C)O)[C@@H]1Cc2cc3cc(O[C@H]4C[C@@H](O[C@H]5C[C@@H](O)[C@H](O)C(C)O5)[C@H](O)C(C)O4)cc(O)c3c(O)c2C(=O)[C@H]1O[C@H]1C[C@@H](O[C@H]2C[C@@H](O[C@H]3C[C@@H](OC)[C@H](O)C(C)O3)[C@@H](O)C(C)O2)[C@H](O)C(C)O1` (some centres undefined), for which the growth was 81.5% (inactive).
Under `O=S(=O)(Nc1ccc(NS(=O)(=O)c2ccccc2)c(Cl)c1)c1ccccc1` stands 78.4% (inactive); under `CCOC(=S)SCc1ccc(Cl)cc1`, 65.8% (inactive).
Under `O=C(O)c1ccccc1C(=O)OC1CCCC2CCCC21` (centres undefined) stands 104% (inactive); under `COc1ccc(Cl)cc1Nc1nc(C(F)(F)F)ccc1C(=O)N/N=C/c1cc(OC)c(OC)c(OC)c1`, -32.3% (active).
Under `CN(C)CCNc1nc2ccccc2c2c(=O)c3ccccc3sc12` stands 9.19% (active); under `Oc1ccc(Cl)cc1-c1cc(-c2ccccc2Cl)[nH]n1`, 46.6% (inactive); under `CNc1cc(-c2cccc(OC(F)(F)F)c2)nc2ccc(N3CCCC3)cc12`, -43% (active) and -44.1% (active) and 1.92% (active).
For the molecule `Cc1nc2ccccc2c(/C=C/c2ccc(Cl)cc2)c1C(=O)/C=C/c1ccc(Cl)cc1`, the growth is -34.6% (active).
Under `CC(C)[N+](C)(C)CC(O)COc1cccc2ccccc12` (centres undefined) stands 126% (inactive).
`CC[C@H](C)C(=O)O[C@H]1CCC=C2C=C[C@H](C)C(CCC3C[C@@H](O)CC(=O)O3)[C@H]21` (some centres undefined): the growth is 97.8% (inactive).
In the case of `COc1ccc(Nc2cc(Cl)ccc2C(=O)O)cn1`, the growth is 96.3% (inactive).
For `COCCOC(=O)NC(=O)Nc1ccc(/C(=N/O)c2ccc(Cl)cc2)cc1` the value was -20.4% (active).
Under `Cc1nn(-c2cc(=O)[nH]c3ccc(Cl)cc23)c(N)c1C#N` stands 100% (inactive); under `ClCc1ccc(-c2ccc(Cn3cnc4c(Cl)nc(Cl)nc43)cc2)cc1`, -53.7% (active); under `Cc1ccc(C(=O)Nc2ccc(Cl)cc2C(=O)NCc2ccccc2)cc1`, 51.9% (inactive).
Under `COc1ccccc1OC(=O)Oc1ccccc1OC` stands 101% (inactive) and 98.4% (inactive); under `COc1ccc(C(=O)N2NC(=O)/C(=C/c3ccc(F)cc3)N=C2c2ccccc2)cc1`, 3.84% (active).
As for `CCc1ncnc2c1ccn2C(C)c1ccc(OC)c(F)c1` (centres undefined), the growth is 31.7% (inactive).
Regarding `CCOC(=O)c1sc(Nc2ccc(Cl)cc2)nc1C`, the growth is 27.2% (inactive).
For `Cc1cc(=O)n(Nc2ccccc2)c(O)c1C#N` the value was 90.3% (inactive).
For `CN1CCN(Cc2ccc(NC(=O)c3cnc(F)c(C#Cc4cnc(N)c5ncccc45)c3)cc2C(F)(F)F)CC1` the value was -9.84% (active).
Consider `COC(=O)/C(CCC=C(C)C)=C1\[C@@H](OC(C)=O)C[C@@]2(C)[C@H]1C[C@@H](O)[C@H]1[C@@]3(C)CC[C@H](NCCCNCCCCNCCCN)[C@@H](C)[C@@H]3CC[C@@]12C`, for which the growth is 37.2% (inactive).
Under `O=C1/C(=C2/C=Nc3ccccc32)N(O)c2ccccc21` stands 8.87% (active); under `COc1ccc(-c2cnc(-c3ccc(F)cc3)[nH]2)cc1`, 74.9% (inactive); under `Oc1c(Cl)cc(Cl)c2ccc(Cn3cc(-c4ccc(C(F)(F)F)cc4)nn3)nc12`, -24.9% (active).
Under `CCCCCCCCCCCCCCCCN(CC)CC` stands -61.2% (active); under `O=S(=O)(Nc1ccccc1)c1ccc(C2CC3(Cl)C(Cl)=C(Cl)C2(Cl)C3(Cl)Cl)cc1` (centres undefined), 13% (inactive).
Under `COc1cc(-c2n/c(=C\c3c(O)[nH]c4ccc(Cl)cc34)cc3c2=Nc2ccccc2-3)ccc1F` stands 96.6% (inactive).
For `Cc1ccc(Nc2nc(N)c3ccccc3n2)cc1Cl`, the growth was 78.2% (inactive).
As to `COc1ccc2sc3c(NCCCN(C)C)nc4ccccc4c3c(=O)c2c1`, the growth was 38.7% (inactive).
Under `N#Cc1c(-c2ccc(Cl)cc2)nc(NN=Cc2cccc(O)c2)nc1N1CCOCC1` stands 66.6% (inactive).
